Data published in PubChem BioAssay (EPA / NIEHS).
Activity calls are given as the source filed them. How the source made its calls: active means hit-call score of the fitted dose curve at least 0.9, where 1 is the maximum; inactive means score below 0.9.

Tests used:
[1] = read-out: Interleukin-1 alpha (IL1a), IL1A (gene 3552); assay: BSK_KF3CT_IL1a: BioMAP Diversity Plus: KF3CT Assay for Interleukin-1 alpha (IL1a) Biomarker Activity (AID 2283070); conditions: primary human keratinocytes with fibroblasts; actives raise or lower the signal
How it was run: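 Readout is IL-1a level by ELISA, compared bidirectionally with DMSO as baseline. Cells: human keratinocytes co-cultured with foreskin fibroblasts, harvested 24 h post-dose.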

[2] = read-out: TIMP metallopeptidase inhibitor 2 (TIMP2), TIMP2 (gene 7077); assay: BSK_KF3CT_TIMP2: BioMAP Diversity Plus: KF3CT Assay for TIMP metallopeptidase inhibitor 2 (TIMP2) Biomarker Activity (AID 2283071); conditions: primary human keratinocytes with fibroblasts; actives raise or lower the signal
How it was run: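 TIMP-2 measured by ELISA at 24 h in human keratinocyte/fibroblast primary co-cultures exposed to chemicals. Both increases and decreases were fitted against DMSO. Parallel cultures were stained with SRB for total protein as an overt-cytotoxicity check.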

[3] = read-out: Transforming growth factor beta 1 (TGFb1), TGFB1 (gene 7040); assay: BSK_KF3CT_TGFb1: BioMAP Diversity Plus: KF3CT Assay for Transforming growth factor beta 1 (TGFb1) Biomarker Activity (AID 2283072); conditions: primary human keratinocytes with fibroblasts; actives raise or lower the signal
How it was run: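 ELISA quantifies TGF-b1 at 24 h post-dose in a primary human skin co-culture of keratinocytes and fibroblasts, with gain or loss judged against DMSO. Parallel SRB total-protein staining flags overt cytotoxicity.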

[4] = read-out: C-C motif chemokine 2 (Homo sapiens) (UniProt P13500); assay: BSK_KF3CT_MCP1: BioMAP Diversity Plus: KF3CT Assay for Monocyte Chemoattractant Protein 1 (MCP1/CCL2) Biomarker Activity (AID 2283073); conditions: primary human keratinocytes with fibroblasts; actives raise or lower the signal
How it was run: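 Human keratinocyte–foreskin fibroblast co-culture; MCP-1 measured by ELISA 24 h after dosing. Bidirectional fit vs DMSO; cytotoxicity tracked by SRB total protein in parallel cultures.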

[5] = read-out: Matrix Metallopeptidase 9 (MMP9), MMP9 (gene 4318); assay: BSK_KF3CT_MMP9: BioMAP Diversity Plus: KF3CT Assay for Matrix Metallopeptidase 9 (MMP9) Biomarker Activity (AID 2283074); conditions: primary human keratinocytes with fibroblasts; actives raise or lower the signal;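 on AC50: MMP9 protein level quantified by ELISA in the co-culture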
How it was run: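 Values come from bidirectional fitting relative to DMSO of MMP-9 levels, which were measured by ELISA. Measurements were taken 24 h after chemical dosing of a keratinocyte and foreskin fibroblast co-culture.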

[6] = read-out: urokinase plasminogen activator (uPA), PLAU (gene 5328); assay: BSK_KF3CT_uPA: BioMAP Diversity Plus: KF3CT Assay for urokinase plasminogen activator (uPA) Biomarker Activity (AID 2283075); conditions: primary human keratinocytes with fibroblasts; actives raise or lower the signal
How it was run: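 Values derive from bidirectional fitting against DMSO controls. Keratinocyte/foreskin fibroblast co-cultures received chemical; 24 h later uPA was detected by ELISA, with SRB total-protein staining in parallel wells for overt cytotoxicity.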

[7] = read-out: CD40, CD40 (gene 958); assay: BSK_LPS_CD40: BioMAP Diversity Plus: LPS Assay for CD40 Biomarker Activity (AID 2283076); conditions: primary human HUVEC with PBMC; actives raise or lower the signal
How it was run: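 HUVEC plus PBMC co-culture stimulated with LPS; CD40 quantified by ELISA 24 h after compound dosing. Fitting was bidirectional relative to DMSO. SRB staining of parallel cultures flagged overt cytotoxicity.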

[8] = read-out: E-selectin (Homo sapiens) (UniProt P16581); assay: BSK_LPS_Eselectin: BioMAP Diversity Plus: LPS Assay for Eselectin Biomarker Activity (AID 2283077); conditions: primary human HUVEC with PBMC; actives raise or lower the signal
How it was run: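 Human umbilical vein endothelial cells co-cultured with PBMC under LPS stimulation; cell-surface E-selectin measured by ELISA 24 h after dosing. Change in either direction versus DMSO, with SRB total-protein staining in parallel cultures for cytotoxicity.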

[9] = read-out: Interleukin-8 (IL8), CXCL8 (gene 3576); assay: BSK_LPS_IL8: BioMAP Diversity Plus: LPS Assay for Interleukin-8 (IL8) Biomarker Activity (AID 2283078); conditions: primary human HUVEC with PBMC; actives raise or lower the signal
How it was run: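 Human umbilical vein endothelial cells co-cultured with PBMC, LPS-stimulated, exposed to compound for 24 h. IL-8 quantified by ELISA; fitted in both directions against DMSO, with SRB total-protein staining of parallel cultures for cytotoxicity.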

[10] = BSK_LPS_SRB: Viability Assessment in the BioMAP Diversity Plus: LPS Assay (AID 2283079); conditions: primary human HUVEC with PBMC;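 further: total protein by sulforhodamine B absorbance as a cytotoxicity measure; measured one day after compound addition; fitted in both directions against DMSO so loss or gain of signal counts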
How it was run: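 Co-culture of human umbilical vein endothelial cells and PBMC, read 24 h after dosing. Total protein by 0.1% SRB staining after 10% TCA fixation, absorbance at 560 nm; bidirectional fit against DMSO.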

[11] = read-out: Interleukin-1 alpha (IL1a), IL1A (gene 3552); assay: BSK_LPS_IL1a: BioMAP Diversity Plus: LPS Assay for Interleukin-1 alpha (IL1a) Biomarker Activity (AID 2283080); conditions: primary human HUVEC with PBMC; actives raise or lower the signal
How it was run: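 Human umbilical vein endothelial cells co-cultured with PBMC and stimulated with LPS; IL-1a measured by ELISA 24 h after dosing. Bidirectional fitting against DMSO; cytotoxicity checked by SRB staining in parallel cultures.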

[12] = read-out: Monocyte Chemoattractant Protein-1 (MCP1), CCL2 (gene 6347); assay: BSK_LPS_MCP1: BioMAP Diversity Plus: LPS Assay for Monocyte Chemoattractant Protein-1 (MCP1) Biomarker Activity (AID 2283081); conditions: primary human HUVEC with PBMC; actives raise or lower the signal
How it was run: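 Human umbilical vein endothelial cells co-cultured with PBMC, LPS-stimulated; secreted MCP-1 measured by ELISA 24 h after compound addition. Bidirectional curve fitting against DMSO baseline; SRB total-protein staining in parallel cultures for cytotoxicity.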

[13] = BSK_LPS_PGE2: BioMAP Diversity Plus: LPS Assay for Prostaglandin E2 (PGE2) Biomarker Activity (AID 2283082); conditions: primary human HUVEC with PBMC; actives raise or lower the signal;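 on AC50: secreted prostaglandin E2 measured by ELISA in LPS-stimulated co-culture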
How it was run: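 PGE2 release measured by ELISA in an LPS-activated co-culture of human umbilical vein endothelial cells and peripheral blood mononuclear cells, read at 24 h post-dosing. DMSO served as baseline for bidirectional curve fitting.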

[14] = read-out: Macrophage colony-stimulating factor (MCSF), CSF1 (gene 1435); assay: BSK_LPS_MCSF: BioMAP Diversity Plus: LPS Assay for Macrophage colony-stimulating factor (MCSF) Biomarker Activity (AID 2283083); conditions: primary human HUVEC with PBMC; actives raise or lower the signal
How it was run: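 HUVEC–PBMC co-culture, M-CSF measured by ELISA 24 h after chemical dosing. Fitted in both directions relative to DMSO as negative control; overt cytotoxicity assessed by SRB total-protein staining in parallel cultures.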

[15] = read-out: Tissue Factor, F3 (gene 2152); assay: BSK_LPS_TissueFactor: BioMAP Diversity Plus: LPS Assay for Tissue Factor Biomarker Activity (AID 2283084); conditions: primary human HUVEC with PBMC; actives raise or lower the signal
How it was run: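 Human umbilical vein endothelial cells co-cultured with PBMC were dosed with compound. Cell-surface CD142 was measured by ELISA 24 h later. Activity was fitted bidirectionally against DMSO, with SRB total-protein staining in parallel cultures for cytotoxicity.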

[16] = read-out: Tumor necrosis factor (Homo sapiens) (UniProt P01375); assay: BSK_LPS_TNFa: BioMAP Diversity Plus: LPS Assay for Tumour Necrosis Factor alpha (TNFa) Biomarker Activity (AID 2283085); conditions: primary human HUVEC with PBMC; actives raise or lower the signal;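 on AC50: TNFa protein level quantified by ELISA in the co-culture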
How it was run: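 TNFa was quantified by ELISA in LPS-activated co-cultures of human endothelial cells and PBMC, 24 h post-dosing. Both increases and decreases versus DMSO were fitted.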

[17] = read-out: Vascular cell adhesion molecule 1 (VCAM1), VCAM1 (gene 7412); assay: BSK_LPS_VCAM1: BioMAP Diversity Plus: LPS Assay for Vascular cell adhesion molecule 1 (VCAM1) Biomarker Activity (AID 2283086); conditions: primary human HUVEC with PBMC; actives raise or lower the signal
How it was run: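 VCAM-1 quantified by ELISA in an LPS-activated co-culture of human endothelial cells and peripheral blood mononuclear cells, read 24 h post-treatment. Fitted in both directions versus DMSO; parallel SRB staining flags overt cytotoxicity.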

[18] = read-out: CD38, CD38 (gene 952); assay: BSK_SAg_CD38: BioMAP Diversity Plus: SAg Assay for CD38 Biomarker Activity (AID 2283087); conditions: primary human HUVEC with PBMC; actives raise or lower the signal
How it was run: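 CD38 quantified by ELISA (fluorescence) in a superantigen-activated endothelial cell–PBMC co-culture at 24 h post-dose. Activity fitted in both directions relative to DMSO; parallel SRB and Alamar Blue cytotoxicity read-outs.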

[19] = read-out: CD40, CD40 (gene 958); assay: BSK_SAg_CD40: BioMAP Diversity Plus: SAg Assay for CD40 Biomarker Activity (AID 2283088); conditions: primary human HUVEC with PBMC; actives raise or lower the signal
How it was run: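 HUVEC plus PBMC co-culture, superantigen-activated, with CD40 read by ELISA 24 h after dosing. Curves fitted in both directions against DMSO. Overt cytotoxicity checked by parallel SRB total-protein staining.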

[20] = read-out: CD69, CD69 (gene 969); assay: BSK_SAg_CD69: BioMAP Diversity Plus: SAg Assay for CD69 Biomarker Activity (AID 2283089); conditions: primary human HUVEC with PBMC; actives raise or lower the signal;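 on AC50: cell surface CD69 protein quantified by ELISA with fluorescence detection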
How it was run: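 Values derive from bidirectional fitting relative to DMSO vehicle. Cells: umbilical vein endothelium plus peripheral blood mononuclear cells, treated 24 h before fluorescent ELISA for CD69.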

Measured: AC50

Chain of Tumor necrosis factor (Homo sapiens) (P01375 whole entry, looked up): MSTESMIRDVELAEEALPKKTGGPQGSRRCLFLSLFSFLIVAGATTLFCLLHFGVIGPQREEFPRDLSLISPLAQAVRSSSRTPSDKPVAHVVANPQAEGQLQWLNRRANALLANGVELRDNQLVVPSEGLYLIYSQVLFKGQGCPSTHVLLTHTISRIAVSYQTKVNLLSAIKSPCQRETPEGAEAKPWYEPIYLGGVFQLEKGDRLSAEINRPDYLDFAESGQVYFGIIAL
Chain of E-selectin (Homo sapiens) (P16581 whole entry, looked up): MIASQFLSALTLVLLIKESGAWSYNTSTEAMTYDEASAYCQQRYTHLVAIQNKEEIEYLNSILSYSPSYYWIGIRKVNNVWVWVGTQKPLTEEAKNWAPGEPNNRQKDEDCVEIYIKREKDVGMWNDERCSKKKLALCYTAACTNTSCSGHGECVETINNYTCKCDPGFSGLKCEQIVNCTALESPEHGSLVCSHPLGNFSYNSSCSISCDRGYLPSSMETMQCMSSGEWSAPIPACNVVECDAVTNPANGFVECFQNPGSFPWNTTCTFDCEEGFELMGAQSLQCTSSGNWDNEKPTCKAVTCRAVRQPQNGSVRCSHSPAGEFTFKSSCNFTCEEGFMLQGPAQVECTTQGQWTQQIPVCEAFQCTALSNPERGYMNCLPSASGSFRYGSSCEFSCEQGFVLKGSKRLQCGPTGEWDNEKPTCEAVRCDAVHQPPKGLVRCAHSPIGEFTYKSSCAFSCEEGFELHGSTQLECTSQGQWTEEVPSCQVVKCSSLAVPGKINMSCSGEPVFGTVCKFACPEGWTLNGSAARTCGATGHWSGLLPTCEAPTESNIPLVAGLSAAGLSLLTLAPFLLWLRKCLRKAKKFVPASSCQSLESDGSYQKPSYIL

CCC(=O)Nc1ccc(Cl)c(Cl)c1
active: [13] 8.77 µM
inactive: all other assays above

COP(=O)(OC)SCn1c(=O)oc2cc(Cl)cnc21
active: [4] 31.3 µM | [5] 25.8 µM | [6] 20 µM | [7] 19.8 µM | [8] 19.1 µM | [9] 20 µM | [10] 20 µM | [13] 2.01 µM | [14] 18.3 µM | [16] 0.148 µM | [17] 4.34 µM | [18] 21.4 µM | [19] 20 µM | [20] 20 µM
inactive: [1] | [2] | [3] | [11] | [12] | [15]

CN(C)C(=O)Nc1cccc(C(F)(F)F)c1
inactive: all assays above

COc1cccc(C(=O)NN(C(=O)c2cc(C)cc(C)c2)C(C)(C)C)c1C
inactive: all assays above

CCOC(=O)COc1cc(-c2nn(C)c(OC(F)F)c2Cl)c(F)cc1Cl
active: [20] 3.97 µM
not listed: [15]
inactive: all other assays above
